Consider four compounds from PubChem BioAssay.

In test [1] the target is Nuclear receptor coactivator 3 (Homo sapiens) (UniProt Q9Y6Q9). As to the kind of experiment: NCOA3 GAL4-fusion reporter inhibition – cell-based, luminescence, quadruplicate, confirmation (AID 588792;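 active means mean inhibition over 43.08%, the solvent-only control mean plus 3 SD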;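 further: 0% = DMSO treated cells and 100% = gossypol at 36 µM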). As to conditions: HEK293 GAL4-SRC3 luciferase reporter, at 3.6 µM, active compounds read high. (In general: In a reporter assay the amount or activity of a reporter protein is the signal.)
Sequence of Nuclear receptor coactivator 3 (Homo sapiens) (Q9Y6Q9 whole entry, looked up, the tested form may be a part): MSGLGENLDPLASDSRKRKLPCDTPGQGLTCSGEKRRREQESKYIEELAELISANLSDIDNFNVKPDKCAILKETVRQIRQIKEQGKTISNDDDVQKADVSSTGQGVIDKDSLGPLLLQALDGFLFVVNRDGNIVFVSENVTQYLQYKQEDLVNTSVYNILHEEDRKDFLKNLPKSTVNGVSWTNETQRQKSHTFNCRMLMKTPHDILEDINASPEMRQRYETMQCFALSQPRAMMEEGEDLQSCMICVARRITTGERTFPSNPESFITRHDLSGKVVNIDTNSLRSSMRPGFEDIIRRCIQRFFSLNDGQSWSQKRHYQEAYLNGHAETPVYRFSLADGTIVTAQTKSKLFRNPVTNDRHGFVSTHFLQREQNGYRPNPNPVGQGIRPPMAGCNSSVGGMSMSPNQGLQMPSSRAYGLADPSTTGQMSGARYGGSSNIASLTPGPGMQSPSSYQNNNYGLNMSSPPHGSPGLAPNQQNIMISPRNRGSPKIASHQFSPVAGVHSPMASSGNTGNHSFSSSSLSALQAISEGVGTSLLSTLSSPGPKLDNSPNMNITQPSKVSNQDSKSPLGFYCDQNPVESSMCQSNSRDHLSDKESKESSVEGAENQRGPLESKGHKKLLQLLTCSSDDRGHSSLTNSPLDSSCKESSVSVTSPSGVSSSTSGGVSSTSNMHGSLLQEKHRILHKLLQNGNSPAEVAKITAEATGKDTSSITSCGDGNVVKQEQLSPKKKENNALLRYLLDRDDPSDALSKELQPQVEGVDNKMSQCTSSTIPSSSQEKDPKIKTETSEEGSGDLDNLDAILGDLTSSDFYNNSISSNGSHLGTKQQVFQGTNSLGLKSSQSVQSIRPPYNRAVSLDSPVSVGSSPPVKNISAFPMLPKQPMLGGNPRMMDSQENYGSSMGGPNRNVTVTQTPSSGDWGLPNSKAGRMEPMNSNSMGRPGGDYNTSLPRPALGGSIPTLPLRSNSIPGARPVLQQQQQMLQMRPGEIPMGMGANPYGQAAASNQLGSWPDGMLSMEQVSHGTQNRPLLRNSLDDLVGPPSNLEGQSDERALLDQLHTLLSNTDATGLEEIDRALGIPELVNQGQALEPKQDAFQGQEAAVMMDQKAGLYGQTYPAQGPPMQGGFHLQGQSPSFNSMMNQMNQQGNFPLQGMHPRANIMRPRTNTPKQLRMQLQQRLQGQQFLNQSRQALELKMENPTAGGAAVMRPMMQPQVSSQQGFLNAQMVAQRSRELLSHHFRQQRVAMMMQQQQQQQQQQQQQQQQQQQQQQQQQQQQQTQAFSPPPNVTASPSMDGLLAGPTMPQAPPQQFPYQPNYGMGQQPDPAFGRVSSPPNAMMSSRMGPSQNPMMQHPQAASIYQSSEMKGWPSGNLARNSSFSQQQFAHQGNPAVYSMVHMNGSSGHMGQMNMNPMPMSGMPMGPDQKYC

The test system of test [2] is transactivating tegument protein VP16 (Human herpesvirus 1), Gal4-VP16 luciferase reporter. As to the kind of experiment: repression of VP16-driven luciferase reporter – cell-based, luminescence, high throughput, counter-screen for SRC3 inhibitor project (AID 588794; in the data active means inhibition above about 30%). The conditions noted are these: mammalian cells, at 3.6 µM, active compounds read high.
The target in test [3] is Nuclear receptor coactivator 1 (Homo sapiens) (UniProt Q15788). As to the kind of experiment: NCOA1 GAL4-fusion reporter inhibition – cell-based, luminescence, quadruplicate, confirmation (AID 588820;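 active means mean inhibition above 46.68%, the untreated control wells mean plus 3 SD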;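 further: 0% = DMSO wells and 100% = gossypol 36 µM treated wells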). As to conditions: HEK293 GAL4-SRC1 luciferase reporter, at 3.6 µM, active compounds read high.
Test [4] in a line: repression of VP16-driven luciferase reporter – cell-based, luminescence, high throughput, counter-screen for SRC1 inhibitor project (AID 588824; in the data active means inhibition above about 25%). As to conditions: cell-based VP16 transactivation luciferase luminescence; at 3.6 µM; active compounds read high.
Test [5] concerns the target Photoreceptor-specific nuclear receptor (Homo sapiens) (UniProt Q9Y5X4). As to the kind of experiment: retest of NR2E3-NCOR disrupting agonists – cell-based, luminescence, CHO-S two-hybrid, confirmation (AID 624378;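 active means average inhibition above a cutoff equal to the mean inhibition of all tested compounds plus one SD, cut at about 70% in these data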;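 further: 0% = DMSO in NR2E3 cells and 100% = DMSO in cells lacking NR2E3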). The conditions noted are these: CHO-S mammalian two-hybrid NR2E3-NCOR, luciferase luminescence; at 3.98 µM; active compounds read high.
Test [6] is described as follows: nonselective effects on VP16 transactivation – cell-based, luminescence, CHO-S, high throughput, counter-screen for NR2E3 agonist project, confirmation (AID 624379;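 active means mean inhibition above a cutoff equal to the average over all tested compounds plus one standard deviation, cut at about 70% in these data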;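 further: 0% = DMSO with VP16-transfected cells and 100% = DMSO with cells lacking VP16; higher means less reporter light so more repression of VP16 activity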). The conditions noted are these: CHO-S GAL4-VP16 luciferase reporter, at 3.98 µM, active compounds read high.
The nature of test [7]: VP16-driven transactivation reporter suppression – cell-based, luminescence, HEK293, counter-screen for COUP-TFII antagonist project (AID 687007; in the data active means inhibition above about 13%). As to conditions: HEK293 Gal4-VP16 luciferase reporter, at 8.5 µM, active compounds read high. (A counterscreen serves to expose hits that act by an unwanted route or on another target.)
The target of test [8] is COUP transcription factor 2 (Homo sapiens) (UniProt P24468). As to the kind of experiment: retest of COUP-TFII reporter suppressors – cell-based, luciferase reporter, HEK293, triplicate, confirmation (AID 687008;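 active means mean inhibition over three repeats above a set limit taken from the earlier primary screen, cut at about 38% in these data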;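 further: 100% = cells given the luciferase reporter alone without the COUP-TF2 vector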). As to conditions: HEK293 NGFI-A luciferase reporter, luminescence; at 8.5 µM; active compounds read high.
Sequence of COUP transcription factor 2 (Homo sapiens) (P24468 whole entry, looked up): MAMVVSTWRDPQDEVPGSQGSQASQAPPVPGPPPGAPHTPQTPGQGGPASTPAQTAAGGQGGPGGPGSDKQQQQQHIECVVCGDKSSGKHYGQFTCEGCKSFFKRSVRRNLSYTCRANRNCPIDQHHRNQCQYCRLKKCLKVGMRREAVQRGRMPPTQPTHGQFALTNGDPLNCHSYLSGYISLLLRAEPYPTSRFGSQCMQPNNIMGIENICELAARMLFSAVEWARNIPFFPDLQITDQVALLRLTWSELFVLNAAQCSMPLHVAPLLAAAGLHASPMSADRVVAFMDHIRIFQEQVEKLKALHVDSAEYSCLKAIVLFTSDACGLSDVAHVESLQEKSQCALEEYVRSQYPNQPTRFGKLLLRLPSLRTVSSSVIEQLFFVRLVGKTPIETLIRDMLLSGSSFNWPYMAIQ
Test [9] relates to HIV-1 integrase (multimerization). As to the kind of experiment: stimulation of HIV-1 integrase oligomerization – biochemical, TR-FRET, counter-screen for LEDGF/p75 integration inhibitor project (AID 1053131; in the data active means activation above about 8.9%). The conditions noted are these: TR-FRET HIV-1 integrase multimerization, at 7.7 µM, active compounds read high.
Test [10] in a line: compounds disturbing TR-FRET signal readout – biochemical, HIV-1 IN multimerization, artefact control for LEDGF/p75-dependent integration inhibitor project, confirmation (AID 1053135).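 Further: 0% = integrase with antibodies and DMSO and 100% = antibodies without integrase.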 The conditions noted are these: TR-FRET optical interference counterscreen, at 7.7 µM, active compounds read high. A general note: Time-resolved FRET reads energy transfer from a long-lived donor to a nearby acceptor.

Test [11] relates to HIV-1 integrase / human LEDGF/p75 complex. As to the kind of experiment: blockers of LEDGF/p75-dependent integrase activity – biochemical, TR-FRET, confirmation (AID 1053136; in the data active means inhibition above about 14%). The conditions noted are these: TR-FRET LEDGF/p75-dependent HIV-1 integration, at 3.7 µM, active compounds read high.
Test [12] can be described thus: potentiators of IFN-gamma STAT1 reporter activity – cell-based, HTS, luciferase reporter, confirmation (AID 1262;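 active means activation above a set limit carried over from the earlier primary STAT1 screen, cut at about 140% in these data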;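 further: simple ratio to median IFN-gamma plus DMSO wells so 0% means no light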). As to conditions: NIH 3T3 STAT1-luciferase reporter, IFN-gamma potentiation, luminescence; at 5.7 µM; active compounds read high; 100% = IFN-gamma EC80 alone, no compound.
Test [13] in a line: enhancement of NF-kB transcriptional signalling – cell-based, HEK293T, luciferase luminescence, TNF-alpha, counter-screen for STAT1 activator project (AID 1306;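 active means activation above the mean of solvent-only control wells plus 3 SD, set per campaign, cut at about 130% in these data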;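 further: TNF-alpha given at a submaximal dose yielding about 80% of full reporter signal; values are well signal over median control so 100% means no change and 0% no light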). The conditions noted are these: HEK293T NF-kB luciferase reporter, TNF-alpha stimulated, at 5.7 µM, active compounds read high, 100% = TNF-alpha with vehicle only.
Test [14] has as its target Signal transducer and activator of transcription 3 (Homo sapiens) (UniProt P40763). As to the kind of experiment: enhancers of IL-6 STAT3 transcription – U3A cells, luciferase, luminescence, counter-screen for STAT1 activator project, confirmation (AID 1316;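 active means activation above the solvent-only control well mean plus 3 SD, set per plate batch, cut at about 110% in these data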;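 further: 0% = no luminescence and 100% = median IL-6 plus DMSO wells; higher means more STAT3 reporter activation so hits are non-selective activators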). As to conditions: U3A cells STAT3-luciferase reporter, IL-6, luminescence; at 5.7 µM; active compounds read high; 100 = IL-6 alone, no compound effect; cells lack STAT1.

Test [15] has as its system TLR4-MyD88 interaction (human), BLA complementation. As to the kind of experiment: disruptors of TLR4 binding to MyD88 – cell-based, HeLa CL3-4, BLA complementation, FRET ratio, confirmation (AID 941;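 active means mean inhibition across three repeat runs above about 25% carried over from the earlier screen, limit read from the data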;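 further: plate controls were DMSO only for no effect and clavulanic acid blocking BLA at full dose for full effect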). As to conditions: CCF4 FRET ratio, at 8.4 µM, active compounds read high.
Test [16] can be described thus: BLA reporter interference in HeLa cells – cell-based, full-length BLA, CCF4 FRET ratio, artefact control for TLR4-MyD88 binding inhibitor project, confirmation (AID 1237;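 active means mean inhibition over three repeats above about 26% taken from the earlier screen, limit read from the data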;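 further: HeLa cells stably expressing beta-lactamase reporter as counterscreen for TLR4-MyD88 inhibitors; 0% = DMSO and 100% = clavulanic acid full inhibition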). The conditions noted are these: at 8.4 µM, active compounds read high.
Test [17] has as its system Fam108b (Abhd17b) serine hydrolase [Mus musculus]. As to the kind of experiment: inhibition of Fam108b (Abhd17b) hydrolase – biochemical, fluorescence polarization, triplicate, counter-screen for RBBP9 inhibitor project, confirmation (AID 1978;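 active means inhibition above a limit from the primary screen, the mean over all compounds plus 3 SD, cut at about 19% in these data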;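 further: 0% = median of active Fam108b wells and 100% = catalytically dead S170A mutant; inhibitors free the probe so polarization falls as inhibition rises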). The conditions noted are these: recombinant Fam108b, FP-Rh probe fluorescence polarization; at 9.51 µM; active compounds read high.
For test [18], the target named is Toll-like receptor 9 (Homo sapiens) (UniProt Q9NR96). As to the kind of experiment: disruptors of TLR9 binding to MyD88 – cell-based, CHO, BLA complementation, fluorescence, triplicate, confirmation (AID 540250;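 active means mean inhibition across three repeats above about 21% taken from the earlier screen, limit read from the data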;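 further: blue over green emission ratio reports constitutive TLR9 MyD88 association via BLA complementation; 0% = DMSO vehicle wells and 100% = clavulanate BLA inhibitor wells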). As to conditions: CCF4 FRET ratio, at 4.98 µM, active compounds read high.
Sequence of Toll-like receptor 9 (Homo sapiens) (Q9NR96 whole entry, looked up): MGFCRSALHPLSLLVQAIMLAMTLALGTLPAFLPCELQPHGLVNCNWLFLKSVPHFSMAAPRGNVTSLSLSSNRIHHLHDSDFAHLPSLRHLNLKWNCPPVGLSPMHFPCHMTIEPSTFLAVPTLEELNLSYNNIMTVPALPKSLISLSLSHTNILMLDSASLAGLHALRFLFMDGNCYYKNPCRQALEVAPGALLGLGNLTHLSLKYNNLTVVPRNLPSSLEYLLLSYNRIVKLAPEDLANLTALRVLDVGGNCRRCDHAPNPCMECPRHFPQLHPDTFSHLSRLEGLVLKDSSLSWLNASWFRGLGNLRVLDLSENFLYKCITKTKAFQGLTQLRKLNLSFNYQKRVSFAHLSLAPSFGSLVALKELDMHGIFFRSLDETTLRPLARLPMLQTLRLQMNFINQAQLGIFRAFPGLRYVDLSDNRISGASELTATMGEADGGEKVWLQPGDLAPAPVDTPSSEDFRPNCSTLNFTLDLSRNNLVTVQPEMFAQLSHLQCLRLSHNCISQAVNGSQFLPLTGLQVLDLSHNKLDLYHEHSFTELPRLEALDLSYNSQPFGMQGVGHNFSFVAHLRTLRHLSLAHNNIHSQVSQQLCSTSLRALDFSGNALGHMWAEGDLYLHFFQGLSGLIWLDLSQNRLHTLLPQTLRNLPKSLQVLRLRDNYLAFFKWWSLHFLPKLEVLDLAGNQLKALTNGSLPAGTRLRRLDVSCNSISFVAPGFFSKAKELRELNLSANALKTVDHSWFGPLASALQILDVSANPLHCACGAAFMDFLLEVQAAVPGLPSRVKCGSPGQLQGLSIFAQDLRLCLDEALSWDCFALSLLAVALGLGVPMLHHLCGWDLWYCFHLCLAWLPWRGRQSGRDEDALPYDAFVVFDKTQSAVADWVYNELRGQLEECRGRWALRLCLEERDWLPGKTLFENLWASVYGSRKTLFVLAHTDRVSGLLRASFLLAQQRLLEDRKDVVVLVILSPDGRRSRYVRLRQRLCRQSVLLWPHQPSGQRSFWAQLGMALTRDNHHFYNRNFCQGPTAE
Test [19] is described as follows: BLA reporter readout interference – cell-based, fluorescence, artefact control for TLR9-MyD88 binding inhibitor project (AID 540251;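 active means mean inhibition above a 50% cutoff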;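 further: counterscreen of TLR9-MyD88 hits on CMV-driven BLA in CHO-K1 cells; 0% = DMSO alone and 100% = clavulanate blocking BLA; higher means less blue over green ratio so more BLA blockade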). As to conditions: CHO-BLA cells, CCF4 FRET ratio, at 4.98 µM, active compounds read high.
Test [20] is described as follows: CHO cell viability loss – luminescence, single concentration, cytotoxicity control for TLR9-MyD88 binding inhibitor project (AID 588336; in the data active means inhibition above about 11%). The conditions noted are these: TLR9-MyD88 CHO cells cytotoxicity, at 4.98 µM, active compounds read high.
The target of test [21] is Receptor-interacting serine/threonine-protein kinase 2 (Homo sapiens) (UniProt O43353). As to the kind of experiment: inhibitors of RIPK2 association with NOD2 – fluorescence, CHO cells, BLA complementation, triplicate, confirmation (AID 624370;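 active means mean inhibition across replicates above a set limit taken from the earlier primary screen, cut at about 21% in these data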;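 further: 0% = DMSO-only wells and the high end = clavulanate BLA-blocked wells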). The conditions noted are these: CCF4 FRET, at 4.98 µM, active compounds read high.
Sequence of Receptor-interacting serine/threonine-protein kinase 2 (Homo sapiens) (O43353 whole entry, looked up): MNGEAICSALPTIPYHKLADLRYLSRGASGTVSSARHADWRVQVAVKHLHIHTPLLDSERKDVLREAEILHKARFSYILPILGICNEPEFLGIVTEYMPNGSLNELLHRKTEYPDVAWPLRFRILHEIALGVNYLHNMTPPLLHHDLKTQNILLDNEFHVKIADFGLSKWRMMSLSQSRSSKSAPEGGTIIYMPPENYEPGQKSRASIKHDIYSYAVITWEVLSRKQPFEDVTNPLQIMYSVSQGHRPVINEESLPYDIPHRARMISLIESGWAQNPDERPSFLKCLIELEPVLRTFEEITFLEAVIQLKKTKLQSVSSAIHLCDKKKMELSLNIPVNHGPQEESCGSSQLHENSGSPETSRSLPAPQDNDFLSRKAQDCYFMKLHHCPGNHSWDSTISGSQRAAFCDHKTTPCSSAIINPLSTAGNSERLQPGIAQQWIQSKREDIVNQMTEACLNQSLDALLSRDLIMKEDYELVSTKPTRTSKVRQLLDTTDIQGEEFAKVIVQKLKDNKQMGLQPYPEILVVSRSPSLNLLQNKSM
Test [22] is described as follows: BLA reporter readout interference – cell-based, CHO-K1 CMV-bla, CCF4 FRET, fluorescence, artefact control for NOD2-RIPK2 interaction inhibitor project, confirmation (AID 624371;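 active means mean inhibition above the low-control mean inhibition plus three low-control SD, cut at about 11% in these data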;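 further: 0% = DMSO only wells and 100% = clavulanate high control wells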). The conditions noted are these: CCF4 FRET ratio, counterscreen, at 4.98 µM, active compounds read high.
The target in test [23] is Serine protease HTRA1 (Homo sapiens) (UniProt Q92743). As to the kind of experiment: confirming inhibition of human HTRA1 – biochemical, fluorescence polarization, confirmation (AID 540248;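 active means mean inhibition over three repeats above a set limit taken from the earlier primary screen, cut at about 37% in these data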;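 further: 0% = HTRA1 with DMSO and 100% = wells lacking HTRA1; inhibitors block probe binding so polarization drops and inhibition rises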). The conditions noted are these: recombinant HTRA1, FP-rhodamine activity-based probe, at 5.96 µM, active compounds read high.
Test [24] can be described thus: StAR promoter reporter inhibitors, counter-screen for LRH-1 inverse agonist project, cell-based, luminescence, high throughput (AID 651611; in the data active means inhibition above about 28%). As to conditions: StAR promoter luciferase reporter counterscreen, at 3.6 µM, active compounds read high.
Test [25] has as its target Nuclear receptor subfamily 5 group A member 2 (Homo sapiens) (UniProt O00482). As to the kind of experiment: NR5A2 activity suppression in reporter cells – cell-based, luminescence, confirmation (AID 651613; in the data active means inhibition above about 42%;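 further: HEK293T cells co-transfected with LRH-1 and StAR promoter luciferase reporter; 0% = vehicle wells and 100% = parental cells lacking receptor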). As to conditions: cell-based LRH-1 luciferase reporter, inverse agonism; at 3.6 µM; active compounds read high.
Test [26] deals with Steroidogenic factor 1 (Homo sapiens) (UniProt Q13285). As to the kind of experiment: inverse agonism at SF1 nuclear receptor – cell-based, luminescence, high throughput, counter-screen for LRH-1 inverse agonist project (AID 651614; in the data active means inhibition above about 44%;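 further: cells cotransfected with StAR promoter reporter and SF1 expression vector; 0% = vehicle on cells with receptor and 100% = vehicle on cells lacking receptor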). The conditions noted are these: cell-based SF1 luciferase reporter, at 3.6 µM, active compounds read high.
Sequence of Steroidogenic factor 1 (Homo sapiens) (Q13285 whole entry, looked up, the tested form may be a part): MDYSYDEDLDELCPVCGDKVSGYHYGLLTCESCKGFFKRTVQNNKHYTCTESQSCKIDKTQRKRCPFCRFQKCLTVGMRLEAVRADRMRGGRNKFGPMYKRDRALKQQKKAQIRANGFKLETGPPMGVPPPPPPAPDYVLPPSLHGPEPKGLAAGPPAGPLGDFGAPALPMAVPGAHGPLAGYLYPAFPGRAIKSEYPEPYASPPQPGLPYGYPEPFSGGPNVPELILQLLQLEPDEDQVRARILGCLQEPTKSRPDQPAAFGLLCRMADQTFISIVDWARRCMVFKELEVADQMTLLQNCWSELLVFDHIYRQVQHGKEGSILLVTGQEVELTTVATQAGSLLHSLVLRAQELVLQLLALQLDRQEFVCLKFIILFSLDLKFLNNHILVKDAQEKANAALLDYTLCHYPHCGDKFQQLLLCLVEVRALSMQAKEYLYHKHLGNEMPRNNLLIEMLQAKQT
The nature of test [27]: compounds suppressing VP16-driven luciferase signal – cell-based, luminescence, high throughput, counter-screen for LRH-1 inverse agonist project (AID 651615; in the data active means inhibition above about 33%). The conditions noted are these: Gal4-VP16 luciferase reporter cells, at 3.6 µM, active compounds read high.
The nature of test [28]: BSA probe fluorescence interference – biochemical, TAMRA-labeled BSA, counter-screen for TCR-CD3 interaction inhibitor project (AID 652035; in the data active means inhibition above about 23%;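 further: 0% = buffer low control and 100% = reference high control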). The conditions noted are these: TAMRA-labeled BSA probe fluorescence counterscreen; at 9.4 µM; active compounds read high.
The test system of test [29] is T-cell receptor (TCR)-CD3 interaction, human. As to the kind of experiment: blockers of TCR binding to CD3 – biochemical, fluorescence, TAMRA-labeled TCR probe, confirmation (AID 652036; in the data active means inhibition above about 19%). As to conditions: TAMRA-labeled TCR probe fluorescence binding assay; at 9.4 µM; active compounds read high.
Test [30] deals with (Lyso)-N-acylphosphatidylethanolamine lipase (Mus musculus) (UniProt Q8VD66). As to the kind of experiment: mouse ABHD4 hydrolase blockers, triplicate – biochemical, fluorescence polarization, confirmation (AID 720658;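 active means mean inhibition across replicates above the hit cutoff set in the primary screen, cut at about 30% in these data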;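 further: 0% = wild-type ABHD4 with DMSO and 100% = catalytically dead S159A mutant with DMSO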). The conditions noted are these: purified mABHD4, FP-Rh probe fluorescence polarization; at 8.92 µM; active compounds read high.
Sequence of (Lyso)-N-acylphosphatidylethanolamine lipase (Mus musculus) (Q8VD66 whole entry, looked up): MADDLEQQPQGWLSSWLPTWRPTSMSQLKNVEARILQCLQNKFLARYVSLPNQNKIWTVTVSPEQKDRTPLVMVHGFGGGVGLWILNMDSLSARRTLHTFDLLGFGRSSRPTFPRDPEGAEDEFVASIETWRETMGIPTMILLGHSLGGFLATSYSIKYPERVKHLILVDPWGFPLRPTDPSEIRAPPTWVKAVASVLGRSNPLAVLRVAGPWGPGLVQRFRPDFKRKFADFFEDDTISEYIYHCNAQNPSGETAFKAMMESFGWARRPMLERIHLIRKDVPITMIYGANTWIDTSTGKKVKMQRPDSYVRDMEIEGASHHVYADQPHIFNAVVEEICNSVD

Broadly, the inhibition is the relative decrease from the control value, in per cent.

Unmarked numbers belong to inactive results. The list shows a part of the results. Active and inactive are the calls of the source.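 How the source made its calls, unless noted: active means inhibition above the mean over all tested compounds plus 3 SD, which no compound reached; inactive means the rest.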

Sequence of Nuclear receptor subfamily 5 group A member 2 (Homo sapiens) (O00482 whole entry, looked up): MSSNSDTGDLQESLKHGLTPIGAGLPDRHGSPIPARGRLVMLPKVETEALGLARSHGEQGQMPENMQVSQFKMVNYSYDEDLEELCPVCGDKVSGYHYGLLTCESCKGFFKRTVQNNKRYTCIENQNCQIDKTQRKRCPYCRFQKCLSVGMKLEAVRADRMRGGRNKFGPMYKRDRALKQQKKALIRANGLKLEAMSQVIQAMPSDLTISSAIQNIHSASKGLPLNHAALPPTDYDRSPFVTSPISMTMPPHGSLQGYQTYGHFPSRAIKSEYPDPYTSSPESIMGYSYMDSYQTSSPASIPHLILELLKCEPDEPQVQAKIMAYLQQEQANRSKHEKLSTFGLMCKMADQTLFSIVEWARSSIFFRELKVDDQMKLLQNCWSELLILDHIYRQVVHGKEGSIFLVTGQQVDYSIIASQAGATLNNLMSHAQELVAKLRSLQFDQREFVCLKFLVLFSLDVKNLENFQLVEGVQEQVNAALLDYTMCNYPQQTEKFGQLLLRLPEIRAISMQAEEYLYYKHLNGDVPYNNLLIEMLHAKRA

Turning to `COc1ccc2c(c1)c(=Cc1ccc(N(C)C)cc1)c1cc(-c3ccccc3)[n+](C)n12`, the inhibition in test [1] is 68.3% (active); in test [2], 82% (active); in test [3], 69.4% (active); in test [4], 83.8% (active); in test [5] it was 99% (active); in test [6], 81.4% (active). Further, the inhibition is 40.1% (active) in [7], 86.4% (active) in test [8], -22.4% in test [10] and -6.4% in test [11]. Besides, the activation in [9] was 6.29%.

`COc1ccc(-n2ncc3c(N4CCCc5ccccc54)ncnc32)cc1`: the activation (% of control) is 209% (active) in [12], 139% (active) in [13] and 112% (active) in test [14].

Turning to `Cc1cccc(COc2ccccc2/C=N/Nc2ccc([N+](=O)[O-])cc2)c1`, the inhibition was 16.9% in test [15]; 36.9% (active) in test [16]; 9.96% in test [17]; 20.3% in test [18]; 23.3% in test [19]; -1.39% in [20]. Also, the values for the inhibition in [21] and in test [22] were 44.2% (active) and 50.4% (active), respectively.

In the case of `NC1=CC(=O)C(=O)c2cccnc21`, the inhibition was 24.5% in test [23]; 35.9% (active) in test [24]; 47.5% (active) in test [25]; 45.5% (active) in [26]; 8.35% in [27]; 6.36% in test [28]. The inhibition in [29] is 11.5%; in [30], 68.3% (active); in [10], -160%; in test [11], 79.9% (active). Also, the activation in test [9] was 45.1% (active).
